The panel holds about 83,000 compounds, 20% with a hit somewhere; the sample as a whole holds those more often.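 Percent growth is the endpoint: 0 to 100 indicates growth inhibition (40 means 60% inhibition), 0 means no net growth, and negative values indicate cell death.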 Active and inactive are the calls of the source.

The test system of the assay is A498 renal. Nature of the assay: NCI-60 one-dose screen, 48 h (100 = growth as untreated, 0 = no growth, -100 = all killed). Particulars: 10 µM unless noted. The protocol: Growth inhibition of the A498 human tumor cell line is measured as a screen for anti-cancer activity. Cells are grown in 96 well plates and exposed to the test compound for 48 hours. Compounds are tested at a single concentration, which is 10^-5 M for most compounds. The reported endpoint is percent growth (GI% or GIPRCNT), where numbers from 0 - 100% represent growth inhibition, and numbers from -100% - 0 represent cell death. For example, a value of 40 represents 60% growth inhibition. A value of 0 means no net growth occurred over the course of the experiment. A value of -40 indicates 40% of cells at the beginning of the experiment died by the end of the experiment. A value of -100 means all cells are dead at the end of the experiment.
NCI-60 Human Tumor Cell Lines Screen was performed using the standard one-dose NCI protocol, which is described in more detail at https://dtp.cancer.gov/discovery_development/nci-60/default.htm.
Compounds with GIPRCNT values below 10 were considered active. Activity score was based on GIPRCNT using the following formula: […]
Score is 0 for GIPRCNT values of 100 or above, 50 for GIPRCNT values of 0, and 100 for GIPRCNT values of -100.
For `N/N=C(\C(=N\N)c1ccccc1)c1ccccc1`, the growth was 76.1% (inactive).

Turning to `COc1ccc(-c2cnc(-c3ccncc3-c3cccc(OC)c3)o2)cc1`, the growth was 35.3% (inactive).

Turning to `O=C(O)c1ccccc1Oc1cc(-c2ccco2)nc(OCCN2CCOCC2)n1`, the growth was 104% (inactive).

For the molecule `Cc1ccc(Nc2cc(Cl)c([N+](=O)[O-])cc2[N+](=O)[O-])cc1`, the growth was 92.3% (inactive).

As to `O=C1N(Cc2ccccc2Cl)c2ccccc2C12NN=C(c1ccccc1)S2` (stereo not given), the growth is 52.8% (inactive).

For `O=C1OCC2=C1C(c1ccccc1)c1cc3c(cc1N2CCO)CCC3` (stereo not given), the growth was -21.5% (active).

On to `CO[C@H](C(=O)[C@@H](O)[C@@H](C)O)[C@@H]1Cc2cc3cc(O[C@H]4C[C@@H](O[C@H]5C[C@@H](O)[C@H](O)C(C)O5)[C@H](O)C(C)O4)c(C)c(O)c3c(O)c2C(=O)[C@H]1O[C@H]1C[C@@H](O[C@H]2C[C@@H](O[C@H]3C[C@](C)(O)C(=O)C(C)O3)[C@@H](O)C(C)O2)[C@H](O)C(C)O1` (stereo not given in full), for which the growth was -33% (active).

For `C=CCOc1ccc2c(C)cc(=O)oc2c1`, the growth was 71% (inactive).

`O=C1/C(=C/c2ccccc2)SC(=Nc2ccccc2)N1Nc1ccccc1`: the growth was -33.1% (active).

With `Fc1ccc(-c2nc(-c3ccc(-c4nc5ccc(F)cc5[nH]4)cc3)no2)cc1`, the growth was 79.6% (inactive).

On to `COc1ccc(N=C2CSc3nnc(-c4cc(F)c(Cl)cc4Cl)n3N2)cc1`, for which the growth is -41.7% (active).

As to `CCCCn1cnc2c(SCc3ccc([N+](=O)[O-])cc3)nc(N)nc21`, the growth was 86.3% (inactive).

Regarding `COc1ccc(C(=O)OC2C(OC3C(O)COC(O[C@H]4C[C@H]5[C@@H]6CC=C7C[C@@H](O)CC[C@]7(C)[C@H]6CC[C@]5(C)[C@H]4[C@H](C)C(=O)CCC(C)C)C3OC(C)=O)OCC(O)C2O)cc1` (stereo not given in full), the growth is -82.2% (active).

With `Clc1ccccc1CNc1c2ccccc2nc2ccccc12`, the growth was -5.85% (active).

As for `COc1ccc(CNc2c3ccccc3nc3ccc(OC)cc23)cc1`, the growth is -5.96% (active).

For `CC(C)CCSc1nc(-c2ccc(F)cc2)c(C#N)c(N2CCCCC2)n1`, the growth was 88% (inactive).

In the case of `c1ccc(-c2nnn(-c3ccccc3)n2)cc1`, the growth was 119% (inactive).

On to `Cc1cccc2nc3ccccc3c(Nc3ccc(NS(C)(=O)=O)cc3)c12`, for which the growth was 45.3% (inactive).

For the molecule `CCN(CC)CCCC(C)Nc1c(-c2ccccc2)cnc2cc(Cl)ccc12` (stereo not given), the growth is 60% (inactive).

Consider `COc1ccc2c(c1)C1=NN(C(=O)CO)[C@H](c3ccc(OC(F)(F)F)cc3)[C@@H]1CC2`, for which the growth was 94.4% (inactive).

In the case of `NC(=O)c1ccc[n+](Cc2ccccc2)c1`, the growth was 74.5% (inactive).

On to `Cc1ccc(C(=O)CC(=O)C(F)(F)C(F)(F)C(F)(F)F)s1`, for which the growth is 112% (inactive).

Regarding `O=C(CCCCCCN1CC(=O)N2[C@@H](c3ccc(Cl)c(Cl)c3)c3[nH]c4ccccc4c3C[C@H]2C1=O)NO`, the growth is 86% (inactive).

Turning to `Nc1nc(NC2CC2)cc(-c2cccc(Cl)c2Cl)n1`, the growth was 47.7% (inactive).

With `COc1cc(CN2CCC(N3CCCC3=O)c3ccccc32)cc(OC)c1OC` (stereo not given), the growth is 63.6% (inactive).

With `Cc1ccccc1NC(=O)c1sc2nc3c(cc2c1N)C(=O)CCC3`, the growth was 31.3% (inactive).

Consider `COc1ccc(Oc2nc(Nc3ccc(N4CCOCC4)cc3)ncc2NC(=O)Nc2cccc(OC)c2)cc1`, for which the growth is 66.3% (inactive).

For the molecule `CS(=O)(=O)c1ccc(Cl)c([N+](=O)[O-])c1`, the growth is 106% (inactive).

Take `CCCCCCCC/C=C/CCCCCCCC1=NC(C)(C)CN1c1ccccc1`: the growth was 105% (inactive).

`CC(=O)OC[C@H]1O[C@@H](n2c(=O)cc(N)[nH]c2=O)C(OC(C)=O)[C@@H]1OC(C)=O` (stereo not given in full): the growth is 98.1% (inactive).

In the case of `CC(=O)Oc1c(Cl)c(Cl)c(Cl)c(Cl)c1Cl`, the growth was 86.1% (inactive).

For the molecule `CS(=O)(=O)c1ccc(C(=O)N/N=C/c2ccc3c(c2)OCO3)cc1`, the growth was 94.6% (inactive).

Turning to `O=C(CC(=O)c1cccc(Cl)c1)c1cccc(Cl)c1`, the growth is 79.2% (inactive).

With `CN1C(=O)N(C)C2C1NN=c1s/c(=C\c3ccc(C(F)(F)F)cc3)c(=O)n12` (stereo not given), the growth was 18.4% (inactive).

For `CCS(=O)(=O)Nc1cccc(Nc2c3cccc(C)c3nc3c(C)cccc23)c1OC`, the growth was -1.15% (active).

On to `C=C1C(=O)O[C@H]2[C@H]1CC/C(COC(=O)NCc1cn(C)c3ccccc13)=C\CC[C@@]1(C)O[C@@H]21`, for which the growth was 63.4% (inactive).

Regarding `COc1ccc(C(=O)O)cc1.[Ag]`, the growth was 96.5% (inactive).

As to `COc1cc(C2CC(=O)Nc3c2cnn3C)cc(OC)c1OC` (stereo not given), the growth was 113% (inactive).

In the case of `O=C(/C=C/c1ccco1)c1ccccc1O`, the growth is 106% (inactive).

With `CC[C@H](C)[C@H](N)C(=O)O`, the growth is 91% (inactive).

The values are drawn from PubChem BioAssay (NCI).
